Screening data: PubChem, The Scripps Research Institute Molecular Screening Center
hcDAF-12 act = H. contortus DAF-12 nuclear receptor activators, primary screen, cell-based, luminescence, HEK293, lit1-tk-luc reporter; activation, % at 6.8 µM; HEK293 hcDAF-12 lit1-tk-luc reporter; 0% DMSO, 100% Δ7-dafachronic acid; hit rate 1.4% among 370,000;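 active = activation above the mean of all tested compounds plus 3 SD, cut at about 5.5% in these data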;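 note: 100% = response to 3 µM Δ7-dafachronic acid high control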
DAX1 inh-1 = DAX1 (NR0B1) inhibitors, primary screen, cell-based, HEK293, Gal4-DAX1, luciferase luminescence | Nuclear receptor subfamily 0 group B member 1 (Homo sapiens), P51843 | HEK293 Gal4-DAX1 luciferase reporter | inhibition, % at 6.75 µM | hit rate 0.99% among 340,000;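 active = inhibition above the mean over all tested compounds plus 3 SD, cut at about 4.2% in these data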;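 note: 0% = DAX1-transfected cells with DMSO and 100% = empty-vector control cells with DMSO; inhibition shows as a rise in luminescence from relieved DAX1 repression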
Target sequence (P51843 207-470 limits assumed): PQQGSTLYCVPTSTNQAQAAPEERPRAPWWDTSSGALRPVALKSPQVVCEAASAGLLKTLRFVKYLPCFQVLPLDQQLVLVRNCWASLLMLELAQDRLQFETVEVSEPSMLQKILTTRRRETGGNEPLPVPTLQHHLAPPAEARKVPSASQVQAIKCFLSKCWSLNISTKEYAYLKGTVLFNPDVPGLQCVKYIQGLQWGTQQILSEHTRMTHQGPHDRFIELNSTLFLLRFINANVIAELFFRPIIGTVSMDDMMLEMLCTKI
ssDAF-12 act = S. stercoralis DAF-12 nuclear receptor activators, primary screen, cell-based, luminescence, HEK293, GRIP1 co-expression, lit1-tk-luc | Nuclear hormone receptor DAF-12 (Strongyloides stercoralis) | HEK293 ssDAF-12/GRIP1 lit1-tk-luc reporter; % of 3 µM dafachronic acid response | activation, % at 6.8 µM | hit rate 1% among 370,000;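 active = activation above the mean over all tested compounds plus 3 SD, cut at about 0.9% in these data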;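 note: 0% = DMSO-only wells and 100% = 3 µM delta7-dafachronic acid wells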
DAX1 inh-2 = DAX1 (NR0B1) inhibitors on StAR promoter, primary screen, cell-based, luminescence, SF-1 (NR5A1), full-length DAX-1; HEK293T StAR-luciferase reporter, SF-1/DAX-1 repression relief; inhibition, % at 6.8 µM; hit rate 1.1% among 370,000; AID 652010, 2013;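 active = inhibition above the mean over all tested compounds plus 3 SD, cut at about 3.6% in these data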;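 note: 0% = DAX-1 cells with DMSO and 100% = cells lacking DAX-1 with DMSO; higher inhibition means more luminescence from relief of DAX-1 repression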
hgDAF-12 ag = H. glycines DAF-12 receptor agonists, primary screen, cell-based, luminescence, HEK293, GAL4 fusion, UAS-luciferase | HEK293 GAL4-hgDAF12 UAS-luciferase reporter, agonist luminescence; normalized to butyrate control | activation, % at 6.8 µM | hit rate 1.8% among 370,000 | AID 687014, 2013;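 active = activation above a cutoff set at the mean of all screened compounds plus 3 SD, cut at about 10% in these data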;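 note: 0% = DMSO wells and 100% = sodium butyrate wells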
Numbers without * were called inactive; x = no result given. An excerpt weighted towards active compounds, which were near 4.1% of everything screened.

SMILES | hcDAF-12 act | DAX1 inh-1 | ssDAF-12 act | DAX1 inh-2 | hgDAF-12 ag
CC(OC(=O)Cn1[nH]c(=O)c2ccccc2c1=O)C(=O)Nc1cccc(Cl)c1 (centres undefined) | 2 | 4.2* | 0 | 0 | 1
Cc1cc(NC(=O)c2ccc(Cl)cc2Cl)no1 | 5 | 6.7* | 0 | 3 | 12*
COc1ccccc1CNC(=O)C1CCC(CNS(=O)(=O)c2cccs2)CC1 (centres undefined) | 0 | -1 | -2 | 0 | -2
Cc1cc(C)cc(OCC(=O)N(C)CC(=O)Nc2ccc(N3CCOCC3)cc2)c1 | 0 | -1 | -1 | -1 | -3
Cn1cc(Br)c(C(=O)N2CCc3ccccc32)n1 | 5.9* | 1 | 0 | 1 | 4
CCOc1cc(N2CCOCC2)c(OCC)cc1NC(=O)c1cc(S(=O)(=O)N2CCOCC2)ccc1F | 1 | 0 | -2 | 2 | 1
CCOC(=O)c1ccc2nc(Nc3nc4ccc(F)cc4s3)sc2c1 | -1 | -4 | -2 | -2 | -10
O=C(N[C@H](Cc1ccccc1)C(=O)NCC1CCCO1)[C@H]1O[C@@H](n2ccc(=O)[nH]c2=O)[C@H](O)[C@@H]1O (some centres undefined) | 1 | x | -1 | 1 | 3
CCN(CC)C(=O)c1ccc2c(c1)NC(=O)C(C)(C)O2 | -3 | x | -1 | 1 | 1
O=C(N/N=C/c1ccccn1)c1sc2ccccc2c1Cl | 0 | 0 | -1 | -1 | 1
CCCCNC(=O)c1cccc(NC(=O)C(=O)c2ccccc2NC(C)=O)c1 | -2 | 0 | -1 | 0 | -1
COc1ccc2oc(C(=O)NC(C)(C)C)c(C)c2c1 | 1 | 2 | -1 | 3 | 13*
CCC1(C)NC(C(=O)O)Cc2c1[nH]c1ccccc21 (centres undefined) | 4 | -1 | 1.7* | 0 | 2
CCOc1ccc(N2C(=O)C(Cl)=C(Nc3ccccc3O)C2=O)cc1 | 5.6* | 0 | 1 | -1 | 5
CC1=C(C(=O)N(C(C)C)C(C)C)CC(CC(=O)NC2CCCC2)C(=O)N1CCC1=CCCCC1 (centres undefined) | -1 | x | -1 | 0 | 1
Cc1ccc(C(=O)/C=C/N(C)C)cn1 | -2 | 6.8* | -1 | 2 | -1
Cc1ccc(Cl)cc1NC(=O)CCC(=O)O | -1 | 5.0* | -2 | 0 | 4
COc1cccc(-c2cc3nc4c(c(NCC(C)(C)CN(C)C)n3n2)CCCC4)c1 | 0 | 4.3* | -2 | 2 | 6
O=C(NCc1ccco1)c1ccc(-c2ccccc2Cl)o1 | 2 | 7.0* | -1 | 1 | 5
S=C(c1cccs1)N1CCN(c2ccccc2)CC1 | 2 | 5.7* | -1 | 0 | -1
CCCS(=O)(=O)NC(=O)C1(C)CCN(C(=O)c2ccccc2OC(F)(F)F)C1 (centres undefined) | -1 | x | -1 | 1 | 0
COc1ccc(CNC(=O)CSc2nc3c([nH]2)c(=O)n(C)c(=O)n3C)cc1 | -2 | x | -2 | 0 | -2
NC(=O)CN(c1ccc([N+](=O)[O-])cc1)S(=O)(=O)c1ccccc1 | -1 | 4.4* | -1 | -1 | 5
Cc1ccc(C(=O)Nc2cccc(-c3ccc(N4CCOCC4)nn3)c2)cc1C | 1 | -2 | 0 | 2 | 6
O=C(Nc1ccc(Cl)cn1)Nc1ccccc1F | 1 | 6.9* | 1.6* | 0 | 8
SMILES | hcDAF-12 act | DAX1 inh-1 | ssDAF-12 act | DAX1 inh-2 | hgDAF-12 ag
O=c1c2cc3cc(Cl)ccc3nc2ncn1N1CCCCC1 | 3 | x | 0.9* | 3 | 6
C[n+]1ccc(/C=C/c2ccccc2O)c2ccccc21 | 6.5* | 0 | -2 | 0 | -2
Cc1ccc(-n2c(SCC(=O)c3ccc4ccccc4c3)nnc2-c2cccnc2)cc1 | 0 | x | -2 | 0 | -1
O=C(Cn1c(=O)n(Cc2ccco2)c(=O)c2ccccc21)Nc1cccc(Cl)c1 | 1 | 1 | -1 | 0 | 11*
Cc1cc(OCC(=O)NC(C)C)cc(C)c1Br | -1 | 4.4* | -1 | 0 | -2
COc1ccc(C2/C=C\CN(C(=O)OCC3c4ccccc4-c4ccccc43)CC(=O)N2Cc2cccc(F)c2)cc1 (centres undefined) | -1 | -1 | -2 | 3.7* | -1
O=C(NC1CCCCC1)N(Cc1cc2cc3c(cc2[nH]c1=O)OCCO3)C1CCCCC1 | -2 | 4.8* | -1 | -1 | -3
COC(=O)c1sc2nc(CSc3nc4ccc(C)cc4[nH]3)[nH]c(=O)c2c1C | 6.1* | -1 | -1 | 0 | -1
O=C(Nc1nc2c(Cl)ccc(Cl)c2s1)c1ccco1 | 5.6* | 2 | 0 | 0 | 1
CCOC(=O)CSC1=C(C#N)C(c2ccccc2OCC)C(C#N)C(=O)N1 (centres undefined) | -2 | 4.2* | -1 | 1 | 1
O=[N+]([O-])c1ccc2c(c1)CO[C@]21O[C@H](CCO)C[C@H](O)[C@H]1O | 2 | x | -1 | 1 | -2
CN(Cc1cccc(C(F)(F)F)c1)Cc1nc(-c2cnccn2)no1 | 0 | -1 | -2 | 0 | 0
O=C(N[C@H](C(=O)N1CCC[C@H]1C(=O)NC1CCCC1)C1CCCCC1)c1ccccn1 | 0 | x | -1 | 0 | 2
Cc1ccc(OCC(=O)N2CCCc3ccccc32)cc1 | 0 | 1 | -1 | 0 | 2
COc1cc(C(=O)NCCc2ccc(S(N)(=O)=O)cc2)ccc1OCc1c(C)noc1C | 1 | -1 | -1 | -2 | -2
CC1CCCCC12NC(=O)N(CC(=O)N1CCN(C(=O)c3cccs3)CC1)C2=O (centres undefined) | 1 | 0 | -1 | 1 | -1
N#C/C(=C\c1ccc[nH]1)C(=O)c1ccccc1 | 0 | 0 | -1 | 0 | 3
C/C(=N\N1C(=O)c2ccccc2NC1c1ccco1)c1ccccc1O (centres undefined) | 1 | 6.1* | 0 | 3 | 9
Cc1ccc(-c2cccc3[nH]cc(C)c23)s1 | 0 | x | 0 | -1 | 3
CCOc1ccccc1OCCCC(=O)N1CCN(S(=O)(=O)c2ccccc2C#N)CC1 | -1 | 0 | 0 | 0 | -1
Cc1ccc(C(=O)/C=C/c2cn(CN3CCN(C)CC3)c3ccccc23)cc1 | 1 | 0 | 0 | 2 | 13*
CN1C(=O)CC(C(=O)O)SC1=Nc1cc(Cl)cc(Cl)c1 (centres undefined) | 1 | 1 | -1 | 0 | -1
CCc1nc2ccc(C(=O)NCCNC(C)=O)cn2c1N(C)Cc1ccc(OC)cc1 | 0 | x | -1 | -1 | -3
CN1C(=O)C[C@@](C#N)(C(=O)NCc2ccccc2)[C@H]1c1ccccc1 | 3 | x | 0 | 0 | -1
